Screening data from PubChem BioAssay.
Pf Dd2 growth = qHTS Primary assay for Inhibitors of Plasmodium falciparum Dd2 growth in vitro | P. falciparum Dd2 growth, SYBR Green, 72 h | 120,000 tested, 4.3% active | Potency, µM (top dose mostly 28.9 µM), without a hit: at the highest dose activity, negative = inhibition, most hits filed as inhibitors; active means well fitted inhibition curve with a large enough effect;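 further: plate controls were DMSO vehicle for no effect and reference drug for full effect; nearly all actives have a fitted effect of over 65% in size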
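Readout: SYBR Green fluorescence, 485 nm excitation, 535 nm emission, after ~16 h lysis at 37C. Before that, Dd2-infected red cells (2.5% hematocrit) grew 72 h with compound, 29 uM top final concentration.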
Active calls of the source: *; i = inactive; [ ] = another dose, or the depositor's remark. Shown is part of a subset that was picked to be rich in hits. Potency means the concentration at half of the fitted maximal effect.

SMILES	Pf Dd2 growth
O=C1c2cnc(-c3ccncc3)nc2OCCN1Cc1ccc(F)cc1F	-27.8%[44.1 µM]
O=C(c1n[nH]c2ccccc12)N1CCC2(CC1)CC(N1CCCCC1)CCO2 (stereo not drawn)	-0.8%
O=C(C1CC1)N1CC2(CCCN2Cc2cccnc2)Cc2ccccc21 (stereo not drawn)	10µM*
O=C(c1cc(-c2cccc(C(F)(F)F)c2)c2nncn2n1)N1CCCC1	-21.3%
O=C(COc1ccccc1)N1CCCC(Nc2ccc(F)cc2)C1 (stereo not drawn)	-6.6%
Cc1nc(-c2ccccc2)cc([C@H]2CN3CC[C@H]2C[C@@H]3CN(Cc2ccco2)Cc2ccco2)n1	1.12µM*
Cc1noc(-c2ccn3c(CNC(=O)CCC4CCCC4)nnc3c2)n1	-18.9%
CCOc1ccc2c(c1)c(=O)c(S(=O)(=O)c1ccc(F)cc1)cn2CC(=O)Nc1ccccc1C	i
Cn1cnc(S(=O)(=O)N2CCC(N3C(=O)C4(CCCC4)C3c3ccccc3)CC2)c1 (stereo not drawn)	-11.1%
Cc1cc2nn(-c3ccccc3)nc2cc1NC(=O)c1cccc2c(Cl)cccc12	46.0%
O=C1CCN(C(=O)CCc2ccccc2)CCCCCCN1	-0.8%
Cc1ccc(S(=O)(=O)N2CCN(C3CCN(CCC(C)C)C3=O)CC2)cc1Cl (stereo not drawn)	3.98µM*
COc1ccc(C(=O)NC2CCN(c3cc(-c4cccs4)[nH]n3)C2)c(C)c1 (stereo not drawn)	i
CS(=O)(=O)N1CCC(CC(=O)NCc2ccccc2)C1 (stereo not drawn)	-14.0%
CCOC(=O)C1CCN(C(=O)c2cc3ccc4cccnc4c3[nH]2)CC1	15.6%
CCc1ccc(CN(C)C(C(=O)O)c2c(OC)cccc2OC)nc1 (stereo not drawn)	-14.8%
CCn1c2ccccc2c2nnc(SCC(=O)Nc3ccccc3OC)nc21	12.2%
O=C(C1CCCC1)N1CC2(CCN(CC3CCCCC3)C2)Cc2ccccc21 (stereo not drawn)	11.2µM*
CCN(CC)CCSc1nc2ccccc2c(=O)n1-c1ccc(Cl)cc1	7.94µM*
COc1ccc(CNc2ncnc3c2CN(C2CCCNC2)C(=O)CN3C)cc1 (stereo not drawn)	-0.3%
CC1CCCCN1C(=O)c1ccc2c(c1)N(Cc1cccc(Cl)c1)C(=O)c1ccccc1S2=O (stereo not drawn)	-12.4%
CCC(CC)c1cc([C@H]2CN3CC[C@H]2C[C@@H]3CNC(=O)c2cccs2)nc(-c2ccncc2)n1	0.251µM*
CCCN(C(=O)CCn1cnc2onc(-c3ccc(F)cc3)c2c1=O)c1ccccc1C	19.4%
O=C(C1CCOCC1)N1CCc2c(n(Cc3ccccc3)n(-c3ccccc3)c2=O)C1	45.8%[44.1 µM]
Fc1ccc(OCC2CCCN(c3ccc(Cn4ccnc4)cn3)C2)cc1 (stereo not drawn)	11.2µM*
SMILES	Pf Dd2 growth
Cc1ccc(CN2C[C@@H]3C(=O)N(Cc4ccc5c(c4)OCO5)C(=O)[C@@H]3C2)cc1	-21.8%
O=C(CCc1cnccn1)N1CCOC(CCCc2ccccc2)C1 (stereo not drawn)	-4.9%
COc1cccc(CNC(=O)[C@@H]2C[C@@H](O)CN2C2CCN(C(=O)c3cccnc3C)CC2)c1	-6.5%
Cn1cc(-c2cnc3[nH]cc(CC(=O)Nc4cccc(F)c4)c3c2)cn1	6.31µM*
COc1cccc(N2CC(C(=O)NCCCc3ccccc3)NC2=O)c1 (stereo not drawn)	i
CC(=O)N1CC2(Cc3ccccc31)CN(C(=O)C1CCCC1)C2	-23.3%[44.1 µM]
O=C(Cc1c[nH]c2ncc(-c3cccnc3)cc12)NCc1cccc(F)c1	6.31µM*
Cn1nc(C2CCN(C(=O)NCc3ccccc3)CC2)c2c1CCOC2	15.7%[5.79 µM]
CCC(CC)NC(=O)[C@H]1CCC[C@H]1NC(=O)c1ccc(OC)nc1	-6.1%
CC(C)CN1Cc2ccccc2-n2ccnc2C12CCN(C(=O)C(C)C)CC2	-20.9%[5.79 µM]
CN(C)C[C@@H]1CN(Cc2ccccc2)C[C@H]1NC(=O)CCn1cccn1	30.7%
CCc1ccccc1Nc1nn2c(=O)c3ccc(C(=O)NC4CCCCC4)cc3nc2s1	-19.6%
CNCCN1C(=O)CC[C@H]2CN(C(=O)c3cnc4c(c3)CCCC4)CC[C@H]21	-1.8%
CC1CCCCN1C(=O)c1cc(-c2ccc(Br)cc2)on1 (stereo not drawn)	42.2%
O=C1C(N2CCN(Cc3ccc[nH]3)CC2)CCN1Cc1cccnc1 (stereo not drawn)	i
CCOc1cc(=O)n2c(c1C(=O)Nc1cccc(SC)c1)CCCC2	6.0%
CCN1C=C(C(=O)O)C(C)=NS1(=O)=O	-10.5%
O=C(C1CCCC1)N1CC2(CCCCN2C2COC2)Cc2ccccc21 (stereo not drawn)	21.4%
Cc1cccc(C)c1CN1CCCC12Cc1ccccc1CNC2=O (stereo not drawn)	2.51µM*
